Results as given in ChEMBL document CHEMBL4513149, “CO-ADD screening of MMV (CH) - MMV compounds” (2021).
Potency and affinity values are given separately.

Key:
Staphylococcus aureus = details: Concentration 20 uM; ASSAY_TEST Inhibition of Bacterial Growth; detection method Absorption (OD600); MEDIA CAMHB; plate type 384well; NBS; CORNING #3640; time 18 hr
Escherichia coli = details: Concentration 20 uM; ASSAY_TEST Inhibition of Bacterial Growth; detection method Absorption (OD600); MEDIA CAMHB; plate type 384well; NBS; CORNING #3640; time 18 hr

Structure (SMILES): CO[C@@H](C(=O)N1Cc2[nH]nc(NC(=O)c3ccc(N4CCN(C)CC4)cc3)c2C1)c1ccccc1 [DANUSERTIB]
- Inhibition (Staphylococcus aureus): 12.13%
- Inhibition (Escherichia coli): 1.94%

Structure (SMILES): Nc1c2c(nc3sc4c(c13)CCCC4)CCCC2
- Inhibition (Staphylococcus aureus): 6.99%
- Inhibition (Escherichia coli): -4.01%

Structure (SMILES): Cc1cccc(C(=O)Nc2ccnc(N(C)C3CCN(CC(C)C)CC3)c2)c1
- Inhibition (Staphylococcus aureus): 17.27%
- Inhibition (Escherichia coli): 7.9%

Structure (SMILES): CNCCC(Oc1ccc(C(F)(F)F)cc1)c1ccccc1 (stereo not given) [FLUOXETINE]
- Inhibition (Staphylococcus aureus): 7.53%
- Inhibition (Escherichia coli): 3%

Structure (SMILES): CC(=O)Oc1ccccc1C(=O)Nc1ncc([N+](=O)[O-])s1 [NITAZOXANIDE]
- Inhibition (Staphylococcus aureus): 50.75%
- Inhibition (Escherichia coli): -2.79%

Structure (SMILES): CC1(C)OB(O)c2ccc(C3=NOC(c4cc(Cl)c(F)c(Cl)c4)(C(F)(F)F)C3)cc21 (stereo not given)
- Inhibition (Staphylococcus aureus): 15.02%
- Inhibition (Escherichia coli): 11.05%

Structure (SMILES): Cc1nn(Cc2ccccc2)c(Cl)c1C(=O)NC1CCCCCC1
- Inhibition (Staphylococcus aureus): 11.91%
- Inhibition (Escherichia coli): 1.54%

Structure (SMILES): CO[C@@H]1CN(c2ccc(C#CC3(O)CN4CCC3CC4)c(Cc3ccccc3)n2)C[C@H]1O (stereo not given in full)
- Inhibition (Staphylococcus aureus): -11.47%
- Inhibition (Escherichia coli): -3.76%

Structure (SMILES): Cc1nn(C)c(C)c1NS(=O)(=O)c1c(Cl)cc(-c2ccnc(N3CCNCC3)c2)cc1Cl
- Inhibition (Staphylococcus aureus): 12.75%
- Inhibition (Escherichia coli): 5.87%

Structure (SMILES): Cc1cc(C2=NOC(c3cc(Cl)c(F)c(Cl)c3)(C(F)(F)F)C2)ccc1C(=O)NCc1ccc2c(c1)C(C)(C)OB2O (stereo not given)
- Inhibition (Staphylococcus aureus): 14.07%
- Inhibition (Escherichia coli): 6.28%
